The source of these data is paper PMC7862700, “An all-to-all approach to the identification of sequence-specific readers for epigenetic DNA modifications on cytosine”.

Test in all cases: DAPPL (digital affinity profiling via proximity ligation, sequencing); 10 mM Tris-HCl pH 7.5, 50 mM NaCl, 1 mM DTT, 4% glycerol, room temperature, 30 min; GST-TFs on glutathione beads, 16-mer random dsDNA library, 0.1% formaldehyde crosslink after washing; high values mean tight binding
What all share (details): protein: recombinant; tags: N-terminal GST; dsDNA, one strand shown

One assay addresses T1, FLI1 (Homo sapiens, UniProt Q01543 1-452).
T1 sequence: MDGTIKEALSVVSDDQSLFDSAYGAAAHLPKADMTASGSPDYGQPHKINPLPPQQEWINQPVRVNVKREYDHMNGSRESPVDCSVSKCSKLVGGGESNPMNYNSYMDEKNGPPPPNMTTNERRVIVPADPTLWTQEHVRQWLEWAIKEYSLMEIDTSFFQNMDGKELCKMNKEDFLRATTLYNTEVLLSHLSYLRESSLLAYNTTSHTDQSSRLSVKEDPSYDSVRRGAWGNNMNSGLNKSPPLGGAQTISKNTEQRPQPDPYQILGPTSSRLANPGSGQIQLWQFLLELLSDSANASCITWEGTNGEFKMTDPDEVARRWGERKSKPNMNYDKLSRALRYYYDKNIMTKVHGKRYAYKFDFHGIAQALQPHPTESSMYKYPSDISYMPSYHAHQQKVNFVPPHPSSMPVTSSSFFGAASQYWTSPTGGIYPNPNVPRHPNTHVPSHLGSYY
In outline: (§1)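 Pools were built from human transcription factors expressed in yeast as GST fusions, captured on glutathione beads and DNA-barcoded, along with a tag-only sample. Incubation with 200 nmole of a 16-mer random double-stranded DNA library lasted 30 min at room temperature in Tris/NaCl/DTT/glycerol buffer, and was followed by washing, 0.1% formaldehyde crosslinking, proximity ligation, PCR amplification and Illumina NextSeq500 sequencing. Binding signal is the quotient of each hexamer's read frequency for a factor and its frequency for the tag-only sample.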

The target in the next assay is T2, ELK1 (Homo sapiens, UniProt P19419 1-428).
T2 sequence: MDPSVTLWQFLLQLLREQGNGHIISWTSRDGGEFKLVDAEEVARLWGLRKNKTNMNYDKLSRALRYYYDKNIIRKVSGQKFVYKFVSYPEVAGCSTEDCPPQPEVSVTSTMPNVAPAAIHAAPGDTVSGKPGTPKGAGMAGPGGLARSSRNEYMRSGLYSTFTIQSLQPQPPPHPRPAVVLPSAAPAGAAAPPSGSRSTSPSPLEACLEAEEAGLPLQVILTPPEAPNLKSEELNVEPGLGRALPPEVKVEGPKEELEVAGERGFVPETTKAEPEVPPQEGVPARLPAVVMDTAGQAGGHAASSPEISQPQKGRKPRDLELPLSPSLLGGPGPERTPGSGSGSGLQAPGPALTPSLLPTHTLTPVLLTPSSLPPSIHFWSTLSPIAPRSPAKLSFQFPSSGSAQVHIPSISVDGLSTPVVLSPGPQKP
In outline:
as §1

A further assay concerns the target T3, GABPA (Homo sapiens, UniProt Q06546 1-454).
T3 sequence: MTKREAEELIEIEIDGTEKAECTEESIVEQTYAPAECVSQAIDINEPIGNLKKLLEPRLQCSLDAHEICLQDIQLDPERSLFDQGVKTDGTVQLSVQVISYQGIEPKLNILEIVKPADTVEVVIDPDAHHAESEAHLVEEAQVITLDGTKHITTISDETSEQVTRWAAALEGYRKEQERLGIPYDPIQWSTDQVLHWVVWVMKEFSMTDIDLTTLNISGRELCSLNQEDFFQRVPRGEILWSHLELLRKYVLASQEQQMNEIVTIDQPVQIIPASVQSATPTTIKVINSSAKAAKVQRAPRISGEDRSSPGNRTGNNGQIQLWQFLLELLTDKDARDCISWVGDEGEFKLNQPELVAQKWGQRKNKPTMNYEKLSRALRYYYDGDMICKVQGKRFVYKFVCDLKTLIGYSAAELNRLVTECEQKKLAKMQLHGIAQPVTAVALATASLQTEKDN
The essentials: as §1

The target in a further assay is T4, ERG (Homo sapiens, UniProt P11308 1-479).
T4 sequence: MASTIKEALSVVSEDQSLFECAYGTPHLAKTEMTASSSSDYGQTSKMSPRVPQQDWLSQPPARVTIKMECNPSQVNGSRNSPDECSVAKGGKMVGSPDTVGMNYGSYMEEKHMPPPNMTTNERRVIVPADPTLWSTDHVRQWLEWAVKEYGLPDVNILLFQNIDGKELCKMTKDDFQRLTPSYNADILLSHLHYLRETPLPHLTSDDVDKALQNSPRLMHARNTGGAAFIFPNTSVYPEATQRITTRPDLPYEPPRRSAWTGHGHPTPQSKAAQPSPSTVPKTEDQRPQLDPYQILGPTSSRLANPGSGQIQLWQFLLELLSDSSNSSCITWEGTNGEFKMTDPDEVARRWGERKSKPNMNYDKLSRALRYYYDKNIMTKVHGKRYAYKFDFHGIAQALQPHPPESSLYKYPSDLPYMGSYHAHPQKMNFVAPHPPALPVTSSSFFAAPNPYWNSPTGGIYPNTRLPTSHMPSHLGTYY
In outline:
as §1

The target of a further assay is ELF1 (Homo sapiens, UniProt P32519 1-619). In outline: as §1
In a further assay the target is T5, EHF (Homo sapiens, UniProt Q9NZC4 1-300).
T5 sequence: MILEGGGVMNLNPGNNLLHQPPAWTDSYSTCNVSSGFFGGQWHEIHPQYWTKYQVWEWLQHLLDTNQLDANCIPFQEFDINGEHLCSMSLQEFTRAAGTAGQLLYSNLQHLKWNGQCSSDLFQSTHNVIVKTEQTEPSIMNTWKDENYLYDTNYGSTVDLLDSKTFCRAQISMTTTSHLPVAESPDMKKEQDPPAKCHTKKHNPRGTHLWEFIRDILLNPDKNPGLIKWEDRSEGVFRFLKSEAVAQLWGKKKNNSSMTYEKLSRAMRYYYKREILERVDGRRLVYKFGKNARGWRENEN
The essentials:
as §1

The next assay deals with SPI1 (Homo sapiens, UniProt P17947 1-270). The essentials:
as §1

The target in the next assay is SPIB (Homo sapiens, UniProt Q01892 1-262). In outline: as §1
The next assay concerns the target T6, ELK3 (Homo sapiens, UniProt P41970 1-407).
T6 sequence: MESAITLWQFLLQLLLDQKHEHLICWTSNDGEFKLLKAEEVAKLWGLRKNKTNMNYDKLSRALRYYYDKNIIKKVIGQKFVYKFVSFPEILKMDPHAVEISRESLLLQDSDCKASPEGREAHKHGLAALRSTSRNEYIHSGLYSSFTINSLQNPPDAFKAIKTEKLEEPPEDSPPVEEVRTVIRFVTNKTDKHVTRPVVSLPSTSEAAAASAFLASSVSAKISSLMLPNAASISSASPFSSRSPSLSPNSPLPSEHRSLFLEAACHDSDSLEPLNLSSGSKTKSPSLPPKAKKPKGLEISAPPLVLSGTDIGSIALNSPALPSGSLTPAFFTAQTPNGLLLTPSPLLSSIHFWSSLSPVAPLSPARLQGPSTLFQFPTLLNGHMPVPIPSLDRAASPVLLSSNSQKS
The essentials: as §1

Sequence of SPIB (Q01892 whole entry): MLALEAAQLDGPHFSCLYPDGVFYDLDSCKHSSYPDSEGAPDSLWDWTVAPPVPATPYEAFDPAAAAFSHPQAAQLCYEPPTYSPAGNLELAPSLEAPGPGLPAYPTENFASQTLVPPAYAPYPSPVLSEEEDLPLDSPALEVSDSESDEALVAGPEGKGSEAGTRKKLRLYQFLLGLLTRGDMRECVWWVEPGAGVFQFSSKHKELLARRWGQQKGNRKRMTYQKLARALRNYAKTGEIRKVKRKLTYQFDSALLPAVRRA
Sequence of ELF1 (P32519 whole entry): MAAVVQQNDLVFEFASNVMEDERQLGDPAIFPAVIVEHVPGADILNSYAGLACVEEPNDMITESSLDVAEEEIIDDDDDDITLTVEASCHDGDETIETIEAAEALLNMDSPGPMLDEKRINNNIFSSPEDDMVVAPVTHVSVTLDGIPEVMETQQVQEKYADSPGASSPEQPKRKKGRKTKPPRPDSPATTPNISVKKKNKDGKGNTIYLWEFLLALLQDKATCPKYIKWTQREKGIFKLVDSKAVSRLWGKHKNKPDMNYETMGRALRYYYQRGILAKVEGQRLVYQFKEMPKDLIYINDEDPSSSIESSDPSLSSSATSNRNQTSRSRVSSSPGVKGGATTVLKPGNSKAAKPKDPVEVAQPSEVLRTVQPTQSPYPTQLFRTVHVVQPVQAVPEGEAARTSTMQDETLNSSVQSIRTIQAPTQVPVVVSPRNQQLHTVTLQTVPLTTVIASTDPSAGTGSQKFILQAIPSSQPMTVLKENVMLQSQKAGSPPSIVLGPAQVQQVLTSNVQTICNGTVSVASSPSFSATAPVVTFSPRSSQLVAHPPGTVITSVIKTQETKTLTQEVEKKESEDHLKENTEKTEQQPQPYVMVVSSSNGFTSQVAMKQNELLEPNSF

For the sequence TATTCA, the binding signal with FLI1 is 1.31 fold enrichment (6-mer frequency, TF over GST control); in the assay with ELK1 it was 1.26 fold enrichment (6-mer frequency, TF over GST control); with GABPA, 1.23 fold enrichment (6-mer frequency, TF over GST control); with ERG it was 1.29 fold enrichment (6-mer frequency, TF over GST control); in the assay with ELF1, 1.38 fold enrichment (6-mer frequency, TF over GST control); in the assay with EHF, 1.32 fold enrichment (6-mer frequency, TF over GST control). Moreover, the binding signal with SPI1 is 1.29 fold enrichment (6-mer frequency, TF over GST control); with SPIB, 1.27 fold enrichment (6-mer frequency, TF over GST control); with ELK3 it was 1.35 fold enrichment (6-mer frequency, TF over GST control).
In the case of CCTTAG, the binding signal in the assay with FLI1 was 1.3 fold enrichment (6-mer frequency, TF over GST control); with ELK1 it was 1.3 fold enrichment (6-mer frequency, TF over GST control); with GABPA it was 1.18 fold enrichment (6-mer frequency, TF over GST control); in the assay with ERG, 1.24 fold enrichment (6-mer frequency, TF over GST control); with ELF1 it was 1.27 fold enrichment (6-mer frequency, TF over GST control); with EHF, 1.3 fold enrichment (6-mer frequency, TF over GST control). In addition, the binding signal with SPI1 is 1.21 fold enrichment (6-mer frequency, TF over GST control); with SPIB it was 1.34 fold enrichment (6-mer frequency, TF over GST control); in the assay with ELK3 it was 1.23 fold enrichment (6-mer frequency, TF over GST control).
TAACGC: the binding signal with FLI1 is 1.12 fold enrichment (6-mer frequency, TF over GST control); with ELK1, 1.2 fold enrichment (6-mer frequency, TF over GST control); in the assay with GABPA, 1.21 fold enrichment (6-mer frequency, TF over GST control); in the assay with ERG, 1.17 fold enrichment (6-mer frequency, TF over GST control); with ELF1 it was 1.27 fold enrichment (6-mer frequency, TF over GST control); in the assay with EHF, 1.16 fold enrichment (6-mer frequency, TF over GST control). In addition, the binding signal with SPI1 was 1.17 fold enrichment (6-mer frequency, TF over GST control); with SPIB, 1.13 fold enrichment (6-mer frequency, TF over GST control); with ELK3, 1.23 fold enrichment (6-mer frequency, TF over GST control).
For the sequence GATTCT, the binding signal with FLI1 is 1.28 fold enrichment (6-mer frequency, TF over GST control); with ELK1, 1.22 fold enrichment (6-mer frequency, TF over GST control); with GABPA, 1.29 fold enrichment (6-mer frequency, TF over GST control); in the assay with ERG, 1.21 fold enrichment (6-mer frequency, TF over GST control); with ELF1 it was 1.26 fold enrichment (6-mer frequency, TF over GST control); with EHF it was 1.26 fold enrichment (6-mer frequency, TF over GST control). In addition, the binding signal is 1.3 fold enrichment (6-mer frequency, TF over GST control) with SPI1; 1.27 fold enrichment (6-mer frequency, TF over GST control) with SPIB; 1.33 fold enrichment (6-mer frequency, TF over GST control) in the assay with ELK3.
As for ACGACT, the binding signal was 1.27 fold enrichment (6-mer frequency, TF over GST control) with FLI1; 1.28 fold enrichment (6-mer frequency, TF over GST control) with ELK1; 1.36 fold enrichment (6-mer frequency, TF over GST control) with GABPA; 1.24 fold enrichment (6-mer frequency, TF over GST control) with ERG; 1.19 fold enrichment (6-mer frequency, TF over GST control) in the assay with ELF1; 1.17 fold enrichment (6-mer frequency, TF over GST control) with EHF. The binding signal with SPI1 is 1.27 fold enrichment (6-mer frequency, TF over GST control); with SPIB it was 1.17 fold enrichment (6-mer frequency, TF over GST control); in the assay with ELK3 it was 1.24 fold enrichment (6-mer frequency, TF over GST control).
In the case of ACAATT, the binding signal with FLI1 is 1.33 fold enrichment (6-mer frequency, TF over GST control); with ELK1 it was 1.27 fold enrichment (6-mer frequency, TF over GST control); with GABPA it was 1.15 fold enrichment (6-mer frequency, TF over GST control); in the assay with ERG it was 1.32 fold enrichment (6-mer frequency, TF over GST control); with ELF1, 1.32 fold enrichment (6-mer frequency, TF over GST control); in the assay with EHF, 1.23 fold enrichment (6-mer frequency, TF over GST control). Moreover, the binding signal with SPI1 is 1.23 fold enrichment (6-mer frequency, TF over GST control); with SPIB it was 1.2 fold enrichment (6-mer frequency, TF over GST control); with ELK3, 1.25 fold enrichment (6-mer frequency, TF over GST control).
For the sequence CGATGG, the binding signal with FLI1 was 1.36 fold enrichment (6-mer frequency, TF over GST control); with ELK1 it was 1.4 fold enrichment (6-mer frequency, TF over GST control); with GABPA, 1.36 fold enrichment (6-mer frequency, TF over GST control); with ERG, 1.34 fold enrichment (6-mer frequency, TF over GST control); in the assay with ELF1, 1.32 fold enrichment (6-mer frequency, TF over GST control); with EHF, 1.24 fold enrichment (6-mer frequency, TF over GST control). In addition, the binding signal in the assay with SPI1 was 1.41 fold enrichment (6-mer frequency, TF over GST control); with SPIB, 1.58 fold enrichment (6-mer frequency, TF over GST control); with ELK3, 1.4 fold enrichment (6-mer frequency, TF over GST control).
Turning to GCACTT, the binding signal was 1.61 fold enrichment (6-mer frequency, TF over GST control) in the assay with FLI1; 2 fold enrichment (6-mer frequency, TF over GST control) with ELK1; 1.87 fold enrichment (6-mer frequency, TF over GST control) in the assay with GABPA; 1.93 fold enrichment (6-mer frequency, TF over GST control) with ERG; 1.77 fold enrichment (6-mer frequency, TF over GST control) with ELF1; 1.79 fold enrichment (6-mer frequency, TF over GST control) in the assay with EHF. Moreover, the binding signal with SPI1 was 2.23 fold enrichment (6-mer frequency, TF over GST control); in the assay with SPIB, 1.7 fold enrichment (6-mer frequency, TF over GST control); with ELK3 it was 1.99 fold enrichment (6-mer frequency, TF over GST control).
